# FBPA Giardia inh = Giardia lamblia aldolase inhibition; 0.71% of 290,000 active; Potency, µM (series often up to 59.6 µM), without a hit: at the highest dose activity, negative = inhibition, usual class: inhibitors; AID 2451; purified Giardia FBPA; also: potency is read from the fitted curve at half-maximal effect; % is scaled to controls: 0 for no effect and ±100 for the full control effect; nearly all actives have a fitted effect of over 55% in size
# Target sequence (A8B2U2 whole entry, looked up): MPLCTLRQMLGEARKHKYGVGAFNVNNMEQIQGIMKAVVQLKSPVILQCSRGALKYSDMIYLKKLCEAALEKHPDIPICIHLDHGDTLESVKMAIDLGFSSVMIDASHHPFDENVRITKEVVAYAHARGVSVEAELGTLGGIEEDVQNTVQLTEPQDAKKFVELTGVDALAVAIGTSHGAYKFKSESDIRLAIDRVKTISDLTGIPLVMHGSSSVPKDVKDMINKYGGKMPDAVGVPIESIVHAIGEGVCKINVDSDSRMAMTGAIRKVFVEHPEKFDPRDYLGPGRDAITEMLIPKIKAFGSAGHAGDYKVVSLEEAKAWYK
#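 40 nM FBPA preincubated 10 min at RT with compound (up to 57.5 uM final), then substrate plus GAPDH/TPI/NAD/arsenate coupling and diaphorase/resazurin added. Fluorescence read after 20 min at RT, 525/598 nm.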
# LmPK inh = blocks Leishmania mexicana pyruvate kinase activity; 0.37% of 290,000 active; Potency, µM (top dose mostly 57.5 µM), without a hit: top-dose activity change, negative = inhibition, actives largely listed as inhibitors; AID 1721; purified LmPK, Kinase-Glo ATP luminescence, 1 h; also: potency is read from the fitted curve at half-maximal effect; % is scaled to controls: 0 for no effect and ±100 for the full control effect
#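 Purified LmPK (0.1 nM) converted ADP (0.1 mM) to ATP with PEP (0.5 mM) in imidazole buffer pH 7.2 with KCl and MgCl2, 1 h at room temperature. ATP was read by Kinase-Glo luminescence; data normalized to uninhibited and no-enzyme controls.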
# Cycloheximide cs = counter-screen for Shiga toxin inhibitors: cycloheximide protein synthesis inhibition | AID 2314 | max response, % | cell reporter, cycloheximide protein synthesis inhibition counterscreen | 12% of 300,000 active; in the data active = max response mostly above about 13%, no sharp cut-off; inactive = mostly below about 14%; also: read at 38.3 µM for the half of the compounds with a filed dose; 0% is about no effect
# Shiga toxin inh = blocks Shiga toxin action in Vero cells. Vero cells, Shiga toxin protein synthesis inhibition reporter. inhibition, % at 38.7 µM. 9.2% of 290,000 active; in the data active = inhibition mostly above about 28%, no sharp cut-off; inactive = mostly below about 43%; also: 0% is about no effect
# Tb PYK inh = inhibitors of Trypanosoma brucei pyruvate kinase. Q57TT1. TbPYK enzyme, Kinase-Glo Plus ATP luminescence, 45 min. Potency, µM (top dose mostly 76.8 µM), for inactives: at the top dose activity, negative = inhibition, usual class: inhibitors. 0.12% of 410,000 active; also: potency is read from the fitted curve at half-maximal effect; % is scaled to controls: 0 for no effect and ±100 for the full control effect; nearly all actives have a fitted effect of over 50% in size
#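 Readout: single end-point luminescence (Kinase-Glo Plus, 10 min). Reaction conditions were TbPYK/substrate plus 130 uM ADP, 45 min at RT, pH 7.2 TEA buffer. No-enzyme wells served as controls, and data were normalized before concentration-response fitting.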
# RE007 growth inh = less growth of the S. pombe RE007 Vpr strain; S. pombe RE007 Vpr strain, BacTiter-Glo ATP luminescence, 24 h; Potency, µM (series often up to 92.2 µM), for the others: top-dose activity change, negative = less growth, actives largely listed as inhibitors; 0.21% of 360,000 active; AID 651644; active = well fitted falling curve with a large enough effect; inconclusive = small, poorly fitted or top-dose-only effect; inactive = no such curve, though single readings can be large or run the other way; also: potency is read from the fitted curve at half-maximal effect; % is scaled to controls: 0 for no effect and ±100 for the full control effect; nearly all actives have a fitted effect of over 50% in size
#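 Fission yeast RE007 carrying one integrated HIV-1 vpr copy, seeded at OD 0.01 in PMG+AL medium with 23 nL pinned compound. Grown 24 h at 30 degrees; viability read by BacTiter-Glo luminescence after 5 min.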
# * marks the source's active call; other numbers are inactive results; ? = inconclusive; . = not tested or not shown. Only a selection was taken, and hits are over-represented in it overall. Unless noted, calls follow the shape of the dose curve; as a rule, active = well fitted curve in the direction sought with a large enough effect; inconclusive = small, poorly fitted or top-dose-only effect, or another doubt; inactive = no such curve, though single readings can be large; an effect the other way counts as inactive or inconclusive.
SMILES,FBPA Giardia inh,LmPK inh,Cycloheximide cs,Shiga toxin inh,Tb PYK inh,RE007 growth inh
O=C(c1ccccc1)N1CCC(CC2CC(c3cccc(Br)c3)=NO2)(C(=O)NCC2CCCCC2)CC1 (configuration not stated),3.8%,-4.0%,3.4,2.9,-4.5%,8.7%
Cc1cc(C)n(-c2ccc(C(=O)Nc3cccc([N+](=O)[O-])c3)cc2)n1,0.1%,19.6%,10.5,25.6,-0.4%,2.2%
O=C(NNC(=S)NC1CCCCC1)c1cccs1,-2.4%,6.2%,10.8,20.7,-10.9%,18.3%
CCOC(=O)C(=O)c1c(C)cc2ccccn12,-11.6%,-1.0%,23.1*,47.2*,-5.3%,-8.6%
COc1ccc(NC(=O)N2CCCC2C(=O)NCc2cccs2)cc1 (configuration not stated),-1.0%,4.3%,25.0,25.1,-2.6%,1.6%
COc1ccc(CCC(=O)OCC(=O)Nc2sccc2C(N)=O)cc1,.,.,.,.,7.7%,4.7%
O=C(NC1CCCC1)c1cc(-c2ccc(Cl)cc2)on1,4.3%,-3.9%,27.5*,59.3*,1.5%,-10.7%
CC(C)(O)C(=O)N/N=C\c1ccc(OC/C=C/c2ccccc2)cc1,8.5%,2.1%,32.3*,45.0,5.9%,1.9%
CC(C)CCNC(=O)CSc1nc2ccccc2s1,21.4%,2.0%,8.4,4.2,0.7%,5.6%
O=C(CSc1nnc(-c2ccc(O)cc2)o1)Nc1ccc2c(c1)OCCO2,-0.9%,5.2%,24.8*,39.0*,-1.6%,-10.2%
O=C(N/N=C/c1ccc([N+](=O)[O-])s1)C(O)c1ccccc1 (configuration not stated),?,-3.4%,16.2*,14.2,-2.3%,-8.5%
COc1ccc(CNC(=O)c2cc3c(-c4ccccc4F)nn(C)c3s2)cc1,.,.,.,.,-6.0%,.
CC1CCN(c2nn3c(=O)c(C(=O)NCCc4ccc(Cl)cc4)cnc3s2)CC1,.,.,.,.,0.6%,.
O=C(O)c1ccc(N=NN2CCCCCC2)cc1,13.7%,-1.7%,42.2*,73.6*,-6.5%,18.4%
CCCCc1nnc(NC(=O)COC)s1,-2.6%,2.6%,-0.9,27.8,0.9%,2.1%
Cc1ccc(N=Cc2c(C)[nH]n(-c3nc4ccccc4[nH]3)c2=O)cc1,16.2%,25.1µM*,5.2,0.7,?,3.16µM*
Cc1ccccc1NC(=O)N1CCCC(c2nc(-c3ccc(F)cc3)no2)C1 (configuration not stated),-0.1%,1.8%,24.0*,110.3*,-5.7%,1.1%
O=C(Oc1ccccc1)c1ccc(COC(=O)c2cnccn2)cc1,-0.9%,?,22.1*,30.2,0.0%,13.4%
Cc1ccc(NC(=O)c2sc3nc4n(c(=O)c3c2C)CCCCC4)c(Br)c1,.,.,.,.,0.4%,.
CCOC(=O)c1c(S(=O)(=O)Nc2ccc(C)cn2)c(C)n(C)c1C,.,2.5%,5.5,5.2,-23.8%,10.7%
CCN(CC(=O)Nc1cccc(OC)c1)C(=O)c1ccc(C)s1,2.4%,-0.8%,-1.6,-3.5,-24.3%,-0.9%
O=C(c1ccc(N2CCC3(CC2)OCCO3)c([N+](=O)[O-])c1)N1CCOCC1,-4.0%,-0.2%,21.5*,68.9*,-0.6%,18.9%
Cc1ccccc1NC(=O)CSCc1nc(N)nc(Nc2ccccc2C)n1,3.1%,2.1%,16.3*,3.5,1.6%,-5.0%
COCC(C)NC(=O)c1noc2c1CCc1cc(OC)ccc1-2 (configuration not stated),-27.5%,-23.1%,33.3*,82.9*,-7.3%,2.2%
COc1ccc(NC(=O)c2sccc2C)c([N+](=O)[O-])c1,-9.3%,-9.1%,32.1*,86.7,-2.5%,-3.9%
SMILES,FBPA Giardia inh,LmPK inh,Cycloheximide cs,Shiga toxin inh,Tb PYK inh,RE007 growth inh
O=C(NCc1cccnc1)C12CC3CC(CC(Cl)(C3)C1)C2,.,-5.7%,16.5,16.0*,9.1%,-3.3%
COCCN(C(=O)Cc1cccs1)c1nnc(-c2cccnc2)s1,-3.7%,-7.2%,1.7,0.7,-11.6%,19.7%
Cc1nnc(N/N=C/c2ccc(Br)cc2)n1N,?,11.4%,10.0*,.,-3.1%,2.0%
COc1ccc(OCCOc2ccc(C)nc2[N+](=O)[O-])cc1,-0.1%,-0.1%,48.6*,92.8*,1.3%,-4.5%
C=CCN1CCc2c(cc(O)c(O)c2Cl)C(c2cccc(C)c2)C1 (configuration not stated),-24.7%,.,.,.,.,.
CCOC(=O)[C@]12CCC=C1N(Cc1ccc3c(c1)OCO3)C(=O)[C@H](CC(=O)NCc1cccs1)C2,.,.,.,.,-0.9%,-19.9%
Cc1nc2c(n1O)CCC/C2=N\O,?,3.4%,0.5,-12.4,-0.9%,12.0%
Oc1ccccc1Nc1nc(NCc2ccco2)c2ccccc2n1,-10.1%,4.1%,-0.9,14.8,8.2%,9.8%

# Assay outcomes: PubChem BioAssay, National Center for Advancing Translational Sciences (NCATS)
